These results are taken from PubChem BioAssay (EPA / NIEHS).

Inconclusive results are not listed. Active and inactive are the calls of the source. How the source made its calls: active means hit-call score of the fitted dose curve at least 0.9, where 1 is the maximum; inconclusive means response in the unintended direction; inactive means score below 0.9.

A short description of this assay: ACEA_ER_AUC_viability: ACEA Biosciences xCELLigence Real-Time Cell Analysis on Estrogen Receptor Agonism for Viability (AID 2283782). In outline:
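Read-out: real-time electrical impedance (RT-CES) area under curve, loss of signal taken as reduced viability, normalized to DMSO baseline. T-47D cells, charcoal-stripped serum medium, compounds up to 100 uM final, continuous exposure, 80 h.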
Consider `C=C(C)c1cccc(C(C)(C)N=C=O)c1`, for which the molecule was classed as inactive.

Consider `O=C1CCCCCCCCCCCCCCCO1`, for which the outcome was inactive.

In the case of `NC(=O)c1ccccc1O`, the call was inactive.

By AC50 is commonly meant the concentration giving half of the maximal activity seen. In the case of `CCCCCCCCCCc1ccccc1`, the AC50 was 26.2 µM (active).

Turning to `CCCCCC(C)O` (stereo unspecified), the result was inactive.

With `CC(C)(C)C1CCCCC1=O` (stereo unspecified), the AC50 was 24.8 µM (active).

In the case of `CC(=O)OCCC1CCCCC1`, the result was inactive.

In the case of `C=CC(C)(CCC=C(C)C)OC(=O)CC(C)C` (stereo unspecified), the call was inactive.

For the molecule `O=C(Nc1ccccc1SSc1ccccc1NC(=O)c1ccccc1)c1ccccc1`, the AC50 is 77.7 µM (active).

For the molecule `CC1(C)[C@H]2CC[C@]1(C)C(=O)C2`, the result was inactive.

On to `CC(=O)c1ccc2c(c1)CCCC2`, for which the AC50 was 31.7 µM (active).

As for `Cc1cc(C)c(C)c(C)c1`, the result was inactive.

Consider `Cc1cccc(C(=O)O)c1`, for which the result was inactive.

Take `C=C[C@](C)(O)CC[C@@H]1[C@@]2(C)CCCC(C)(C)[C@@H]2CC[C@@]1(C)O`: the concentration at half-maximal activity (AC50) is 37.6 µM (active).

Turning to `CCC(Cc1ccccc1)(C(=O)c1ccc(N2CCOCC2)cc1)N(C)C` (stereo unspecified), the AC50 is 88.7 µM (active).

Take `CCOC(=O)[C@H](C)O`: the result was inactive.

On to `CC(=O)OCC(C)OC(C)=O` (stereo unspecified), for which the molecule was called inactive.

In the case of `Nc1ncn([C@@H]2O[C@H](CO)[C@@H](O)[C@H]2O)c(=O)n1`, the AC50 was 3.22 µM (active).

Consider `CC(C)=CCCC(C)C=O` (stereo unspecified), for which the AC50 is 11.9 µM (active).

With `O=C1CCCC1`, the outcome was inactive.

For the molecule `O=C1CC2CC1C1CCCC21` (stereo unspecified), the outcome was inactive.

In the case of `O=C1CCCCCCCCCCC(=O)OCCO1`, the AC50 is 68.3 µM (active).

Turning to `Nc1ccc(N=Nc2ccccc2)c(N)n1`, the outcome was inactive.

Consider `CCCNC(=O)NS(=O)(=O)c1ccc(Cl)cc1`, for which the outcome was inactive.

Turning to `COC(=O)/C=C\C(=O)O`, the result was inactive.

Take `O=CN1CCCCC1`: the molecule was called inactive.
